{"source": "PubChem BioAssay AID2314", "about": "(National Center for Advancing Translational Sciences (NCATS), 2010)", "note": "About 37,000 (12%) of roughly 300,000 compounds were called active. For the sample, actives were picked, then their nearest neighbours and some compounds at random. A number with no mark means an inactive call. Cut-off read from the data, not from the text of the source: active = max response mostly above about 13% (no sharp cut-off); inactive = mostly below about 14%.", "data": [{"test": "Cycloheximide Counterscreen for Small Molecule Inhibitors of Shiga Toxin; note: read at 38.3 µM for the half of the compounds with a filed dose; 0% is about no effect", "conditions": "cell reporter, cycloheximide protein synthesis inhibition counterscreen; stronger effect = higher value", "values": [{"smiles": "COc1ccc(C)cc1NC(=S)N1CCOCC1", "max response": "-2.32%"}, {"smiles": "COc1cc2c(cc1OC)C(c1cccc([N+](=O)[O-])c1)=NCC2", "max response": "-3.32%"}, {"smiles": "Cc1cccc(OC(=O)c2sc3ncn(C)c(=O)c3c2C)c1", "max response": "32.8% (active)"}, {"smiles": "COc1ccc(Cl)cc1C(=O)NCC#N", "max response": "-1.71%"}, {"smiles": "O=C(c1ccc(OC2CCN(C/C=C/c3ccc(F)cc3)CC2)cc1)N1CCCCC1", "max response": "-0.769%"}, {"smiles": "COc1ccc(OC)c(Nc2nc3ccccc3n3cnnc23)c1", "max response": "-2.88%"}, {"smiles": "COc1ccc(C(=O)COC(=O)c2ccc3ccccc3n2)cc1", "max response": "20.4% (active)"}, {"smiles": "O=C(Nc1ccccc1)c1ccc2c(c1)OCO2", "max response": "29% (active)"}, {"smiles": "Cc1ccc(Oc2cnn(-c3ccccc3)c(=O)c2Br)cc1", "max response": "12.3%"}, {"smiles": "Cc1ccccc1NC(=O)c1cc(S(=O)(=O)N2CCOCC2)cs1", "max response": "1.05%"}, {"smiles": "CCOc1cccc(/C=N/N2C(=O)CSC2=S)c1O", "max response": "13.3% (active)"}, {"smiles": "CCOc1ccc(N(CC(=O)Nc2cccc(OC)c2)S(C)(=O)=O)cc1", "max response": "27.2% (active)"}, {"smiles": "COc1ccccc1N=Nc1c(O)[nH]c(=S)[nH]c1=O", "max response": "18.5% (active)"}, {"smiles": "CCc1ccc(NC(=O)Cn2nnc(C(=O)NCc3ccc4c(c3)OCO4)c2N)cc1", "max response": "-3.61%"}, {"smiles": "Cc1ccc(N/N=C2\\COC(C)(C)CC2=O)cc1", "max response": "73.1% (active)"}, {"smiles": "CC(Sc1nc2c([nH]c3ccccc32)c(=O)n1C)c1ccccc1", "note": "(stereo not given)", "max response": "-7.36%"}, {"smiles": "O=C(O)C1CC=CCC1C(=O)NCCc1ccccc1", "note": "(stereo not given)", "max response": "-2.55%"}, {"smiles": "CCOc1cccc(NC(=O)C2CCCN(S(=O)(=O)c3ccc(OC)cc3)C2)c1", "note": "(stereo not given)", "max response": "2.3%"}, {"smiles": "N#C/C(=C\\c1cccnc1)C(=O)Nc1ccc(SC(F)F)cc1", "max response": "-2.71%"}, {"smiles": "COC(=O)CN1C(=O)[C@H]2[C@@H](/C=C/c3ccccc3)N3C(=O)CN(Cc4ccccc4)C(=O)[C@@]3(Cc3ccccc3)[C@H]2C1=O", "max response": "-3.52%"}, {"smiles": "CCOc1ccc(NC(=O)CN2CCN(CC(=O)Nc3ccc(OC)cc3)CC2)cc1", "max response": "-1.52%"}, {"smiles": "O=C(N/N=C/c1cc([N+](=O)[O-])ccc1O)/C(=C\\c1cccs1)NC(=O)c1ccccc1", "max response": "-1.19%"}, {"smiles": "COC(=O)c1c(NC(=O)CCCC(=O)O)sc2c1CCCCC2", "max response": "1.25%"}, {"smiles": "O=C(NCCN1CCOC1=O)C1CCC(=O)N(CCc2ccc(Cl)cc2)C1", "note": "(stereo not given)", "max response": "-3.62%"}, {"smiles": "CCCC(=O)Nc1nc2ccc(NC(=O)c3c(F)c(F)c(OC)c(F)c3F)cc2s1", "max response": "-1.72%"}, {"smiles": "O=C(c1cc(COc2ccc(F)cc2F)on1)N1CCOCC1", "max response": "47% (active)"}, {"smiles": "CN(C)CCCNC(=O)/C=C/c1ccc(OCc2c(F)cccc2Cl)cc1", "max response": "-2.24%"}, {"smiles": "O=C(Nc1nnc(C2=COCCO2)o1)c1ccc([N+](=O)[O-])s1", "max response": "-2.32%"}, {"smiles": "O=C1C2C(c3ccccc3)CC=CC2C(c2ccoc2)N1Cc1ccccc1", "note": "(stereo not given)", "max response": "0.409%"}, {"smiles": "CCOC(=O)c1c(S(=O)(=O)Nc2ccc(CN3CCC(C)CC3)cc2)c(C)n(C)c1C", "max response": "-1.22%"}, {"smiles": "CSCCC(NC(=O)c1ccc(Cl)cc1Cl)C(=O)NNC(=O)c1csc(N2CCOCC2)n1", "note": "(stereo not given)", "max response": "0.959%"}, {"smiles": "O=C(Oc1cccc(C(=S)N2CCOCC2)c1)c1cccc(Cl)c1", "max response": "-0.347%"}, {"smiles": "Cc1cccc(C(=O)OC(C)CN2CCN(C)CC2)c1", "note": "(stereo not given)", "max response": "41.3% (active)"}, {"smiles": "O=C(NC1CCN(Cc2ccccc2)CC1)c1ccccc1F", "max response": "-5.27%"}, {"smiles": "CNC(=O)C(NC(=O)c1ccccc1)=C(C)C", "max response": "3.38%"}, {"smiles": "Cc1nc2ccc(C(=O)N/N=C/c3ccc(O)cc3)cc2[nH]1", "max response": "7.31%"}, {"smiles": "O=C(COc1ccc(Cl)cc1)NCCC1=CCCCC1", "max response": "-4.36%"}, {"smiles": "CCOc1ccc(C(=O)Nc2ccc(S(=O)(=O)NCC3CCCO3)cc2)cc1OCC", "note": "(stereo not given)", "max response": "-3.06%"}, {"smiles": "CC(NC(=O)c1ccco1)C(=O)Nc1nc(-c2ccccn2)cs1", "note": "(stereo not given)", "max response": "-2.97%"}, {"smiles": "CCCNC(=O)Nc1ccccc1C(=O)Nc1ccc(OC)cc1", "max response": "2.17%"}, {"smiles": "COc1cccc(C2CC(c3ccccc3)=NN2S(=O)(=O)c2ccccc2)c1OC", "note": "(stereo not given)", "max response": "0.319%"}, {"smiles": "CCCOC(=O)c1[nH]c2c(c1C)C(=O)CC(c1cc(OC)c(OC)c(OC)c1)C2", "note": "(stereo not given)", "max response": "3.17%"}, {"smiles": "O=CN1CCN(C(=O)c2ccc3c(c2)OCO3)CC1", "max response": "16.1%"}, {"smiles": "CCC(C)NC(=O)C1c2ccccc2C(=O)N1Cc1ccccc1", "note": "(stereo not given)", "max response": "7.68%"}, {"smiles": "C=CCn1cc(C(=O)NCc2ccc(Cl)cc2)c(=O)c2cc(S(=O)(=O)N(CC)CC)ccc21", "max response": "-6.07%"}, {"smiles": "COc1ccc2oc(N)c(C=O)c(=O)c2c1", "max response": "11.3%"}, {"smiles": "Cc1ccc(CCNC(=O)c2ccc3nc4ccccc4c(=O)n3c2)cc1", "max response": "4.5%"}, {"smiles": "Cc1nc(NC2=NC(C(=O)Nc3ccc(Cl)cc3)CC(=O)N2)nc2ccccc12", "note": "(stereo not given)", "max response": "-1.93%"}, {"smiles": "COc1ccc(-c2nc(CS(=O)CC(=O)NCc3ccccn3)c(C)o2)cc1", "note": "(stereo not given)", "max response": "7.49%"}, {"smiles": "CCCc1cc(-c2n[nH]c(=S)n2CC)c2ccccc2n1", "max response": "-5.71%"}, {"smiles": "O=C(/C=C/c1ccc2c(c1)OCO2)NCc1ccc(F)cc1", "max response": "9.99%"}, {"smiles": "Cc1cccc(NC(=S)NC23CN4CN(CN(C4)C2)C3)c1", "max response": "0.709%"}, {"smiles": "Cn1c(=O)c2c(nc(Br)n2CCSc2nc3ccccc3o2)n(C)c1=O", "max response": "-1.28%"}, {"smiles": "O=C(NC1CCN(Cc2ccccc2)CC1)c1ccc(Oc2cc(Cl)cc(Cl)c2)o1", "max response": "-0.55%"}, {"smiles": "O=C1NC(c2ccncc2)Nc2sc3c(c21)CCCC3", "note": "(stereo not given)", "max response": "26.5% (active)"}, {"smiles": "COc1ccccc1OC(C)C(=O)Nc1ccc(S(=O)(=O)Nc2nccs2)cc1", "note": "(stereo not given)", "max response": "-6.41%"}, {"smiles": "COC(=O)CCCCCN1C(=O)NC(c2ccc(-c3ccccc3)cc2)C(C(=O)OCc2ccccc2)=C1C", "note": "(stereo not given)", "max response": "-3.62%"}, {"smiles": "O=C(CSc1ccc(-c2ccc(Br)cc2)nn1)NCC1CCCO1", "note": "(stereo not given)", "max response": "-3.31%"}, {"smiles": "COc1cccc(-n2nc(C(=O)N3CCN(Cc4ccccc4)CC3)c3ccccc3c2=O)c1", "max response": "1.57%"}, {"smiles": "COCC(=O)N1CCc2ccc(NC(=O)c3ccccc3Cl)cc2C1", "max response": "-1.85%"}, {"smiles": "COc1ccccc1-c1c(C)nn2c(C)c(C(C)=O)cnc12", "max response": "-2.56%"}, {"smiles": "CC(=O)Oc1cccc(N2C(=O)CC(Nc3ccc(N4CCOCC4)cc3)C2=O)c1", "note": "(stereo not given)", "max response": "49% (active)"}, {"smiles": "C=CCC1=C/C(=C\\c2c(N)n3nc(CC(=O)N4CCOCC4)sc3nc2=O)C=C(OC)C1=O", "max response": "0.431%"}, {"smiles": "CC(c1ccco1)N(C(=O)Nc1ccccc1)C1CCCCC1", "note": "(stereo not given)", "max response": "14.3% (active)"}, {"smiles": "O=C(CN(C(=O)c1csnn1)c1cccc(Cl)c1)NC1CCCC1", "max response": "4.33%"}, {"smiles": "CC(C)c1ccc(Nc2ncccc2C#N)cc1", "max response": "43.2% (active)"}, {"smiles": "CN(C)/C=C(/C(=O)c1ccc(Cl)c(Cl)c1)c1nnnn1-c1ccccc1", "max response": "0.0457%"}, {"smiles": "COc1ccc(CS(=O)/C(Cl)=C(/Cl)C(=O)Nc2ccc(OC)nc2)cc1", "note": "(stereo not given)", "max response": "-16.6%"}, {"smiles": "CNC(=O)n1ccc(C(=O)N2CCCCC2)n1", "max response": "1.48%"}, {"smiles": "COC(=O)c1ccc(NC(=O)c2cc(Cl)ccc2OC)cc1", "max response": "0.237%"}, {"smiles": "CCCNC(=O)CSc1nc(Cc2ccccc2)nc2ccccc12", "max response": "-5%"}, {"smiles": "COc1ccc2c(c1)N(C)/C(=C1/SC(=S)N(NC(C)=O)C1=O)S2", "max response": "5.97%"}, {"smiles": "COc1ccc2c(c1)C(SCC(=O)NCc1ccccc1)CC(C)(C)O2", "note": "(stereo not given)", "max response": "-3.58%"}, {"smiles": "COc1ccc(S(=O)(=O)N/N=C\\c2ccc(OC)c(COc3ccc(C)cc3[N+](=O)[O-])c2)cc1", "max response": "-1.1%"}, {"smiles": "COCCNC(=O)c1ccc(Cn2c(SCC(=O)NCC3CCCO3)nc3ccc(Br)cc3c2=O)cc1", "note": "(stereo not given)", "max response": "-4.2%"}, {"smiles": "Cc1cccc(NC(=O)C(C)N2C(=O)C3C4CC(C(Br)C4Br)C3C2=O)c1", "note": "(stereo not given)", "max response": "-1.4%"}, {"smiles": "COc1cc(C(=O)N2CCOCC2)cc(OC)c1OC", "max response": "-5.91%"}, {"smiles": "Cc1ccc(-c2c3c(=O)n(C)c(=O)n(C)c3cn2-n2cnnc2)cc1", "max response": "0.742%"}, {"smiles": "Cc1ccc(SCCC(=O)NC(C(C)C)C(C)C)cc1", "max response": "1.28%"}, {"smiles": "O=C(Nc1nnc(-c2ccc(F)cc2)s1)c1c(F)cccc1Cl", "max response": "-1.16%"}, {"smiles": "Cc1ccc(C(=O)N/N=C\\c2cc(Br)c(Br)o2)cn1", "max response": "3.37%"}, {"smiles": "O=C(CSc1nnc(SCc2ccc(Cl)cc2)s1)N/N=C/c1ccccc1Cl", "max response": "12.5% (active)"}, {"smiles": "Cc1nc(C)c(-c2nnc(-c3cccc(S(=O)(=O)N(C)C)c3)o2)cc1C(=O)NN", "max response": "-1.43%"}, {"smiles": "O=C1c2ccccc2C(Nc2ccc3c(c2)OCCO3)N1Cc1ccco1", "note": "(stereo not given)", "max response": "86.7% (active)"}, {"smiles": "O=C(NCc1ccco1)C(=O)c1cn(CC(=O)N2CCCCCC2)c2ccccc12", "max response": "2.39%"}, {"smiles": "Cc1nc(-c2nnc(SCC(=O)Nc3cc(C(F)(F)F)cc(C(F)(F)F)c3)n2C)cs1", "max response": "-0.852%"}, {"smiles": "N#Cc1nc(Cc2ccccc2)oc1NCCc1ccccc1", "max response": "39.2% (active)"}, {"smiles": "COc1ccc(C)cc1NC(=O)CSc1nc(SC)ns1", "max response": "10.3%"}, {"smiles": "CC(=O)NC(=S)NNC(=O)c1ccc(Br)cc1", "max response": "12.5%"}, {"smiles": "O=C1/C(=C/c2cccs2)CCC1C1CCCC1", "note": "(stereo not given)", "max response": "29.4% (active)"}, {"smiles": "COc1cccc2c(N/N=C/c3ccco3)cc(C)nc12", "max response": "18.9%"}, {"smiles": "O=[N+]([O-])c1ccccc1N/N=C1\\CCc2ccccc21", "max response": "22.3% (active)"}, {"smiles": "CCc1ccc(NC(=O)c2ccc(Cn3cc([N+](=O)[O-])cn3)cc2)cc1", "max response": "26.2% (active)"}, {"smiles": "COC(=O)c1c(C)oc2ccc(N(C(=O)Oc3ccccc3)S(=O)(=O)c3ccccc3)cc12", "max response": "-13.2%"}, {"smiles": "CCCNC(=O)c1c(Cl)cnn1-c1ccc(C)cc1", "max response": "39.1% (active)"}]}]}
